Assay [1] deals with Calcium and integrin-binding protein 1 (Homo sapiens) (UniProt Q99828). As to the kind of experiment: Primary qHTS for Identification of Calcium Integrin Binding Protein 1 (CIB1) Competitor (AID 1508620). Also: top concentration of the series differs between compounds; % is scaled to controls: 0 for no effect and ±100 for the full control effect. The method in brief: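 Fluorescence polarization competition: GST-tagged CIB1 (1 uM final) preincubated with compound 15 min at room temperature, then FITC-labelled alphaIIb peptide (100 nM final) added. After 15 min at room temperature, polarization read at Ex 480/Em 540.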

Assay [2] in a line: Primary qHTS for inhibitors of nuclear receptor binding SET domain protein 2 (NSD2) in an isogenic RCH-ACV NSD2 p.E1099K mutant (9B) (AID 1645876). Also: nearly all actives have a fitted effect of over 70% in size.
Assay [3] in a line: Primary qHTS for inhibitors of nuclear receptor binding SET domain protein 2 (NSD2) in an RCH-ACV wild type WT cells (2C) (AID 1645877). Also: nearly all actives have a fitted effect of over 70% in size.
Assay [4] concerns the target Catechol O-methyltransferase (Homo sapiens) (UniProt P21964). Kind of assay: Confirmatory Screen for Target Class Profiling of Small Molecule Inhibitors of Methyltransferases (AID 1745852). As to activity change, negative = inhibition: % is scaled to controls: 0 for no effect and ±100 for the full control effect. The note with it: MTase-Glo luminescence, SAH detection, recombinant enzyme; measured here: COMT max response; stronger effect = lower value.
The target in assay [5] is Guanidinoacetate N-methyltransferase (Homo sapiens) (UniProt Q14353). The description is as above. The note with it: MTase-Glo luminescence, SAH detection, recombinant enzyme; activity change, negative = inhibition: at 57.3 µM (top of the series) unless noted.
The target in assay [6] is Nicotinamide N-methyltransferase (Homo sapiens) (UniProt P40261). The assay is described as above. To be noted: MTase-Glo luminescence, SAH detection, recombinant enzyme; measured here: NNMT max response; stronger effect = lower value.
The target of assay [7] is Phenylethanolamine N-methyltransferase (Homo sapiens) (UniProt P11086). The description is as above. To be noted: MTase-Glo luminescence, SAH detection, recombinant enzyme; measured here: PNMT max response; stronger effect = lower value.

Structures are written as SMILES. Results filed as inconclusive are left out. Activity calls are given as the source filed them. Calls follow the shape of the dose curve; as a rule, active = well fitted curve in the direction sought with a large enough effect; inconclusive = small, poorly fitted or top-dose-only effect, or another doubt; inactive = no such curve, though single readings can be large; an effect the other way counts as inactive or inconclusive.

Chain of Calcium and integrin-binding protein 1 (Homo sapiens) (Q99828 whole entry, looked up): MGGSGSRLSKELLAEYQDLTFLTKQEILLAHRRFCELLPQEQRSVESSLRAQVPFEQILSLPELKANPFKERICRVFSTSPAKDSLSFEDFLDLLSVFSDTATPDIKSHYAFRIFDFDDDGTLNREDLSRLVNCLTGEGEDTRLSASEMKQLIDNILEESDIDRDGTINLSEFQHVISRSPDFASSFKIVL
Chain of Phenylethanolamine N-methyltransferase (Homo sapiens) (P11086 whole entry, looked up): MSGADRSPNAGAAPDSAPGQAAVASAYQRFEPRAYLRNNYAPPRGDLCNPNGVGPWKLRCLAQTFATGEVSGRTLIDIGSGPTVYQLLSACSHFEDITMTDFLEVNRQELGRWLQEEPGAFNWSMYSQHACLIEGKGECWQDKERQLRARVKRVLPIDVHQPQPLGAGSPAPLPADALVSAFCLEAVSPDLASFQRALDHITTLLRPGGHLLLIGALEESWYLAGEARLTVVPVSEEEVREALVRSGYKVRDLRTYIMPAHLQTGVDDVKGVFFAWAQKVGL
Chain of Catechol O-methyltransferase (Homo sapiens) (P21964 whole entry, looked up): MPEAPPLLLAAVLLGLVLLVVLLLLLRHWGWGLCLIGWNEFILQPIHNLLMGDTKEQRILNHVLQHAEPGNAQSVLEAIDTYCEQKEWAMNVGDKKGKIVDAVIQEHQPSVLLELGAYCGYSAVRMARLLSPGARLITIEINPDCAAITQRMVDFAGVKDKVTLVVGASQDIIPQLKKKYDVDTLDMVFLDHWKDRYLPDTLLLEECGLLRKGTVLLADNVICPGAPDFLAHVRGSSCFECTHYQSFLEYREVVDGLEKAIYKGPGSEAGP
Chain of Nicotinamide N-methyltransferase (Homo sapiens) (P40261 whole entry, looked up): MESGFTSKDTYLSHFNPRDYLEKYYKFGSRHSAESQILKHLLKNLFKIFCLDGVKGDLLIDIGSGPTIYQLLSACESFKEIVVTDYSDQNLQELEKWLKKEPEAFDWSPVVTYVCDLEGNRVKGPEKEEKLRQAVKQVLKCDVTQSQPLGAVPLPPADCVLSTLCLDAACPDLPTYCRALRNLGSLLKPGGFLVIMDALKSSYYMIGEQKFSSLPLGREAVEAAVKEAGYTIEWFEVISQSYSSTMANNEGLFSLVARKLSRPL

On to `COC(=O)C1=COC(OC2OC(CO)C(O)C(O)C2O)C2C(COC(=O)/C=C/c3ccc(O)c(O)c3)C(O)C(O)C12` (stereo not drawn), for which the Potency entry in assay [1], in assay [2] and in assay [3] was “inactive” each time.
Consider `CC1=CCC(O)C2(C)CCC3C(C)C(=O)OC3C12` (stereo not drawn), for which the Potency entry in assay [1], in assay [2] and in assay [3] was “inactive” each time. For the same compound, the activity was -77% in assay [4], 2.91% in assay [6] and -2.6% in assay [7]. Also, the activity change, negative = inhibition in assay [5] stood at 0%.
`C=C1C(O)CC2C(C(=O)O)=COC(O[C@@H]3O[C@H](COC(=O)c4ccc(O)cc4)[C@@H](O)[C@H](O)[C@H]3O)C12` (stereo partly drawn): the Potency entry in assay [1], in assay [2] and in assay [3] was “inactive” each time.
For the compound `O=C(CCc1ccccc1)c1c(O)c([C@@H]2O[C@H](CO)[C@@H](O)[C@H](O)[C@H]2O)c(O)c([C@@H]2O[C@H](CO)[C@@H](O)[C@H](O)[C@H]2O)c1O`, the Potency entry in assay [1], in assay [2] and in assay [3] was “inactive” each time. Also, the results for the activity in assay [4], in assay [6] and in assay [7] were -89.3%, -0.132% and 4.21%, respectively. For the same compound, the activity change, negative = inhibition in assay [5] was determined as 2.13% [at 19.1 µM].
For `COc1cc(C[C@@]2(O)CO[C@@H](c3ccc(O[C@@H]4O[C@H](CO)[C@@H](O)[C@H](O)[C@H]4O)c(OC)c3)[C@H]2CO)ccc1O`, the Potency result in assay [1], in assay [2] and in assay [3] was “inactive” in each case.

The record behind these values is PubChem BioAssay (NCATS).
